Reference: the OligoGym collection

Molecular target: FAM174A
Assay: pooled miR-30 sensor sort-seq; sequence = guide strand
Conditions: shRNA

| Sequence | sensor-assay potency score (higher = more potent) |
| --- | --- |
| TGTTAGTGTCCAAAACTCCATA | -0.864 |
| TTCTTCTTCTCATCCTGACCGT | -0.117 |
| TGATCGTCCGTCTCAAGCCCGG | -1.42 |
| AAGTACACCAGCACCGCGCCGC | -0.391 |
| TATCTCCTAGTCTTTCGGTTTC | -1.02 |
| TAGTTCAGGCAGCAACAGCAGG | -1.17 |
| TTGGCATCAAACAACGTGTTGT | -0.0509 |
| ATATCTCCTAGTCTTTCGGTTT | -1.26 |
| ATTTTCTATGTTAGTGTCCAAA | -1.74 |
| TCTTCTTCTCATCCTGACCGTC | -0.459 |
| TTCTAAAGGTGTCAATTCCATA | -1.28 |
| TAGTCTTTCGGTTTCTTCTTCT | 0.156 |
